Data: PubChem BioAssay AID1159580 (chemical genetic matrix, 2015)
The campaign covered roughly 5,500 compounds. About 2,000 (36%) were called active. Inconclusive results (about 18%) are left out. No stated cut-off is given here; in the data, active means normalized growth mostly below about 0.91 (no sharp cut-off); inconclusive means no clear call, values can overlap the other calls; inactive means mostly above about 0.92. The list shows a part of the results.

Assay: chemical genetic growth profiling, strain panel (AID 1159580);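 further: tested at 20 µM; growth read once vehicle control cultures reached saturation at 30 °C; 1 = growth at the plate median or of vehicle wells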
Details: growth OD
[1] = S. cerevisiae deletion strains, locus YAL013W, strain DEP1, stronger effect = lower value
[2] = S. cerevisiae deletion strains, locus YBR229C, strain ROT2, stronger effect = lower value
[3] = S. cerevisiae deletion strains, locus YDL101C, strain DUN1, stronger effect = lower value
[4] = S. cerevisiae deletion strains, locus YEL061C, strain CIN8, stronger effect = lower value
[5] = S. cerevisiae deletion strains, locus YGR078C, strain PAC10, stronger effect = lower value
[6] = S. cerevisiae deletion strains, locus YJR043C, strain POL32, stronger effect = lower value
[7] = S. cerevisiae deletion strains, locus YJR075W, strain HOC1, stronger effect = lower value
[8] = S. cerevisiae deletion strains, locus YLR039C, strain RIC1, stronger effect = lower value
[9] = S. cerevisiae deletion strains, locus YLR262C, strain YPT6, stronger effect = lower value
[10] = S. cerevisiae deletion strains, locus YNL153C, strain GIM3, stronger effect = lower value
[11] = S. cerevisiae deletion strains, locus YNL322C, strain KRE1, stronger effect = lower value
[12] = S. cerevisiae deletion strains, locus YPL055C, strain LGE1, stronger effect = lower value
[13] = S. cerevisiae deletion strains, locus YPL241C, strain CIN2, stronger effect = lower value
[14] = S. cerevisiae deletion strains, locus YMR307W, strain GAS1, stronger effect = lower value

Measured: normalized growth

Cc1onc(-c2c(Cl)cccc2Cl)c1C(=O)OCC(F)(F)F
inactive: [1] 1.01 | [2] 1.01 | S. cerevisiae deletion strains, locus YCL061C, strain MRC1, stronger effect = lower value 1.02 | [3] 0.984 | S. cerevisiae deletion strains, locus YDR150W, strain NUM1, stronger effect = lower value 0.982 | [4] 1 | [5] 0.99 | S. cerevisiae deletion strains, locus YHR030C, strain SLT2, stronger effect = lower value 1.05 | S. cerevisiae deletion strains, locus YHR087W, strain rtc3, stronger effect = lower value 0.986 | [6] 0.99 | [7] 1 | S. cerevisiae deletion strains, locus YKL190W, strain CNB1, stronger effect = lower value 1 | [8] 0.955 | S. cerevisiae deletion strains, locus YLR058C, strain SHM2 (second series), stronger effect = lower value 1.01 | S. cerevisiae deletion strains, locus YLR085C, strain ARP6, stronger effect = lower value 0.971 | [9] 0.942 | S. cerevisiae deletion strains, locus YML094W, strain GIM5, stronger effect = lower value 1.01 | S. cerevisiae deletion strains, locus YMR219W, strain ESC1, stronger effect = lower value 0.997 | S. cerevisiae deletion strains, locus YMR263W, strain SAP30, stronger effect = lower value 1 | [10] 1.02 | S. cerevisiae deletion strains, locus YNL298W, strain CLA4 (second series), stronger effect = lower value 1.02 | [11] 1 | S. cerevisiae deletion strains, locus YNR030W, strain Alg12, stronger effect = lower value 0.985 | [12] 1.01 | [13] 1.04 | S. cerevisiae deletion strains, locus YPR135W, strain CTF4, stronger effect = lower value 0.989

NC/C=C\C(=O)O
inactive: [1] 1 | S. cerevisiae deletion strains, locus YAL040C, strain CLN3, stronger effect = lower value 0.994 | S. cerevisiae deletion strains, locus YER002W, strain NOP16, stronger effect = lower value 1.01 | S. cerevisiae deletion strains, locus YGR229C, strain SMI1, stronger effect = lower value 1.02 | [14] 1 | S. cerevisiae deletion strains, locus YNL175C, strain NOP13, stronger effect = lower value 1 | S. cerevisiae deletion strains, locus YNL197C, strain WHI3, stronger effect = lower value 0.985 | S. cerevisiae deletion strains, locus YNL224C, strain SQS1, stronger effect = lower value 0.993 | S. cerevisiae deletion strains, locus YOR083W, strain WHI5 (second series), stronger effect = lower value 1.02

CCC(C)c1cnc(CC(C)C)c(=O)n1O (configuration not stated)
active: S. cerevisiae deletion strains, locus YDL035C, strain GPR1, stronger effect = lower value 0.818 | S. cerevisiae deletion strains, locus YDL185W, strain tfp1, stronger effect = lower value 0.231 | S. cerevisiae deletion strains, locus YDR162C, strain NBP2, stronger effect = lower value 0.545 | [4] 0.846 | S. cerevisiae deletion strains, locus YGL078C, strain dbp3, stronger effect = lower value 0.87 | S. cerevisiae deletion strains, locus YHR129C, strain ARP1, stronger effect = lower value 0.894 | S. cerevisiae deletion strains, locus YIL125W, strain kgd1, stronger effect = lower value 0.815 | [6] 0.645 | [7] 0.837 | S. cerevisiae deletion strains, locus YKL068W, stronger effect = lower value 0.864 | S. cerevisiae deletion strains, locus YKL085W, strain MDH1 (second series), stronger effect = lower value 0.771 | S. cerevisiae deletion strains, locus YKL085W, strain MDH1, stronger effect = lower value 0.771 | [14] 0.534 | S. cerevisiae deletion strains, locus YNL271C, strain bni1, stronger effect = lower value 0.78 | S. cerevisiae deletion strains, locus YNL298W, strain CLA4, stronger effect = lower value 0.708 | [11] 0.579 | [12] 0.548 | [13] 0.717 | S. cerevisiae deletion strains, locus YPR141C, strain kar3, stronger effect = lower value 0.844 | S. cerevisiae strains, strain wild type, stronger effect = lower value 0.275
inactive: S. cerevisiae deletion strains, locus YBR021W, strain FUR4, stronger effect = lower value 1.01 | [2] 1.01 | S. cerevisiae deletion strains, locus YCL029C, strain bik1, stronger effect = lower value 1.02 | S. cerevisiae deletion strains, locus YDL074C, strain BRE1, stronger effect = lower value 0.876 | [3] 1.02 | S. cerevisiae deletion strains, locus YDL134C, strain PPH21, stronger effect = lower value 1.04 | S. cerevisiae deletion strains, locus YDL192W, strain arf1, stronger effect = lower value 0.933 | S. cerevisiae deletion strains, locus YDR101C, strain arx1, stronger effect = lower value 0.993 | S. cerevisiae deletion strains, locus YDR318W, strain mcm21, stronger effect = lower value 1.03 | S. cerevisiae deletion strains, locus YDR388W, stronger effect = lower value 1.02 | S. cerevisiae deletion strains, locus YDR502C, strain sam2, stronger effect = lower value 0.967 | S. cerevisiae deletion strains, locus YER110C, stronger effect = lower value 1.02 | S. cerevisiae deletion strains, locus YER155C, strain BEM2, stronger effect = lower value 1.01 | S. cerevisiae deletion strains, locus YER167W, strain BCK2, stronger effect = lower value 0.998 | S. cerevisiae deletion strains, locus YGL086W, strain mad1, stronger effect = lower value 0.946 | S. cerevisiae deletion strains, locus YGL248W, strain PDE1, stronger effect = lower value 1.04 | [5] 0.905 | S. cerevisiae deletion strains, locus YGR135W, strain pre9, stronger effect = lower value 0.977 | S. cerevisiae deletion strains, locus YGR252W, strain gcn5, stronger effect = lower value 1.1 | S. cerevisiae deletion strains, locus YHR079C, strain IRE1 (second series), stronger effect = lower value 1.02 | S. cerevisiae deletion strains, locus YHR094C, strain hxt1, stronger effect = lower value 1.01 | S. cerevisiae deletion strains, locus YHR200W, strain rpn10, stronger effect = lower value 0.961 | S. cerevisiae deletion strains, locus YIL066C, strain RNR3, stronger effect = lower value 0.994 | S. cerevisiae deletion strains, locus YIL073C, strain SPO22, stronger effect = lower value 1.18 | S. cerevisiae deletion strains, locus YIR030C, strain dcg1, stronger effect = lower value 1.01 | S. cerevisiae deletion strains, locus YJL095W, strain BCK1, stronger effect = lower value 0.981 | S. cerevisiae deletion strains, locus YJL134W, strain LCB3, stronger effect = lower value 0.993 | S. cerevisiae deletion strains, locus YJL168C, strain set2, stronger effect = lower value 1.02 | S. cerevisiae deletion strains, locus YJL187C, strain SWE1 (second series), stronger effect = lower value 1.01 | S. cerevisiae deletion strains, locus YKL009W, strain mrt4, stronger effect = lower value 0.936 | S. cerevisiae deletion strains, locus YKR001C, strain vps1, stronger effect = lower value 0.963 | [8] 0.771 | S. cerevisiae deletion strains, locus YLR058C, strain SHM2, stronger effect = lower value 1.02 | S. cerevisiae deletion strains, locus YLR102C, strain apc9, stronger effect = lower value 1.02 | [9] 0.806 | S. cerevisiae deletion strains, locus YLR268W, strain sec22, stronger effect = lower value 1.01 | S. cerevisiae deletion strains, locus YLR371W, strain rom2, stronger effect = lower value 1.04 | S. cerevisiae deletion strains, locus YLR418C, strain cdc73, stronger effect = lower value 0.991 | S. cerevisiae deletion strains, locus YML016C, strain PPZ1, stronger effect = lower value 1.01 | S. cerevisiae deletion strains, locus YML032C, strain rad52, stronger effect = lower value 1.01 | S. cerevisiae deletion strains, locus YML124C, strain tub3, stronger effect = lower value 1.02 | S. cerevisiae deletion strains, locus YMR078C, strain ctf18, stronger effect = lower value 1.01 | S. cerevisiae deletion strains, locus YMR223W, strain ubp8, stronger effect = lower value 1.01 | S. cerevisiae deletion strains, locus YNL067W, strain RPL9B, stronger effect = lower value 0.955 | [10] 0.881 | S. cerevisiae deletion strains, locus YNL233W, strain BNI4, stronger effect = lower value 0.969 | S. cerevisiae deletion strains, locus YNL250W, strain rad50, stronger effect = lower value 0.906 | S. cerevisiae deletion strains, locus YNL307C, strain MCK1, stronger effect = lower value 1.02 | S. cerevisiae deletion strains, locus YNR052C, strain pop2, stronger effect = lower value 1.03 | S. cerevisiae deletion strains, locus YOL006C, strain TOP1, stronger effect = lower value 1.21 | S. cerevisiae deletion strains, locus YOL012C, strain htz1 0.477 | S. cerevisiae deletion strains, locus YOL147C, strain pex11, stronger effect = lower value 1 | S. cerevisiae deletion strains, locus YOR061W, strain CKA2, stronger effect = lower value 0.997 | S. cerevisiae deletion strains, locus YOR069W, strain VPS5, stronger effect = lower value 0.998 | S. cerevisiae deletion strains, locus YOR136W, strain idh2, stronger effect = lower value 1.03 | S. cerevisiae deletion strains, locus YOR144C, strain elg1, stronger effect = lower value 1.01 | S. cerevisiae deletion strains, locus YOR184W, strain ser1, stronger effect = lower value 0.957 | S. cerevisiae deletion strains, locus YOR316C, strain cot1, stronger effect = lower value 1.03 | S. cerevisiae deletion strains, locus YPR119W, strain clb2, stronger effect = lower value 1.01 | S. cerevisiae deletion strains, locus YPR163C, strain tif3, stronger effect = lower value 1.02 | S. cerevisiae deletion strains, locus YPR167C, strain met16, stronger effect = lower value 1.01 | S. cerevisiae deletion strains, strain wtn01, stronger effect = lower value 0.902
